{
  "source": "ChEMBL document CHEMBL3988442",
  "about": "“University of Dundee, Small-Polar-MMV Screening Library” (2021)",
  "note": "In all, about 38,000 compounds went through this assay and about 1,200 (3.2%) showed an effect of 50% or more. The median lay at about -58%. This excerpt belongs to a sample that is enriched for strong results.",
  "data": [
    {"test_system": "Plasmodium falciparum", "assay": "Calibr Malaria Delayed Death Assay SOP", "type": "functional, organism-based", "parameters": "scale not given: in the data most compounds retested in dose-response had high values", "settings": "concentration 4.99e-06 (unit not given; other assays of the set use mol/L)", "units": {"Percent Effect": "%"}, "values": [
      {"smiles": "CCOCCOC(C)C(=O)Nc1ccnn1-c1ccccc1C", "note": "(stereo not drawn)", "Percent Effect": -67.54},
      {"smiles": "Cc1nn(C)c(Cl)c1C1CCCN1C(=O)c1ccnn1C", "note": "(stereo not drawn)", "Percent Effect": -125.5},
      {"smiles": "Cc1ccc(N(C)C2CCN(C(=O)CCc3ccco3)CC2)nn1", "Percent Effect": -48.98},
      {"smiles": "COc1cc(C(=O)NC(C)c2cccs2)cc2c1OCCO2", "note": "(stereo not drawn)", "Percent Effect": 13.73},
      {"smiles": "Cc1nc(C2CCCNC2)cc(N(Cc2nccn2C)C2CC2)n1", "note": "(stereo not drawn)", "Percent Effect": 7.981},
      {"smiles": "CCCNCc1cn(Cc2ccccc2)nc1-c1cccnc1.Cl", "Percent Effect": 57.61},
      {"smiles": "COCCNC(=O)[C@@H]1CN(Cc2sccc2C)C[C@H]2OCC[C@H]21.O=C(O)C(F)(F)F", "Percent Effect": -28.67},
      {"smiles": "CCN1CCC2(CC1)CC(NC(=O)c1csnn1)c1ccccc1O2.O=C(O)C(F)(F)F", "note": "(stereo not drawn)", "Percent Effect": -39.08},
      {"smiles": "CCN1CCn2cc(CNC(=O)c3cnn(C)c3)nc2C1.O=C(O)C(F)(F)F.O=C(O)C(F)(F)F", "Percent Effect": -97.9},
      {"smiles": "Oc1cccc(-c2cc(C3CCN(Cc4cncnc4)C3)ccn2)c1", "note": "(stereo not drawn)", "Percent Effect": -16.47},
      {"smiles": "Fc1ccc(CN2CCCC2Cn2cncn2)c2ncccc12", "note": "(stereo not drawn)", "Percent Effect": 10.61},
      {"smiles": "Cn1ccnc1CN1CCc2ncnc(N3CCCC(C#N)C3)c2CC1", "note": "(stereo not drawn)", "Percent Effect": -81.1},
      {"smiles": "O=S(=O)(C1CC1)N1CCC2(COCc3cnc(NCC4CC4)nc32)C1", "note": "(stereo not drawn)", "Percent Effect": -35.4},
      {"smiles": "O=C1N(Cc2ccc(F)c(F)c2)CCCC1(O)CNCC1CCCCC1", "note": "(stereo not drawn)", "Percent Effect": 73.06},
      {"smiles": "Fc1ccc(CC2CCN(Cc3nccs3)CC2)cc1", "Percent Effect": 0.00383},
      {"smiles": "O=S1(=O)CCC(CNS(=O)(=O)N2CCc3ccccc3C2)C1", "note": "(stereo not drawn)", "Percent Effect": -112.5},
      {"smiles": "CN(C[C@@H]1CCC[C@@H]2CN(Cc3cccnc3)C[C@@H]21)C1CC1.O=C(O)C(F)(F)F.O=C(O)C(F)(F)F", "Percent Effect": 55.19},
      {"smiles": "Cc1cccnc1[C@H](C)NC(=O)c1cccc(CC2CCNCC2)c1", "Percent Effect": 7.759},
      {"smiles": "CCN1C[C@H]2C[C@H](C(=O)Nc3ccccc3)[C@@H](C1)O2.O=C(O)C(F)(F)F", "Percent Effect": -59.56},
      {"smiles": "Cc1cnc(N2CC[C@@H]3OC(COCC(=O)N(C)C)CC[C@@H]32)nc1.O=C(O)C(F)(F)F", "note": "(stereo partly drawn)", "Percent Effect": -36.79},
      {"smiles": "Cc1noc(C(C)NC(=O)[C@@H](C)NC(=O)OC(C)(C)C)n1", "note": "(stereo partly drawn)", "Percent Effect": -163.7},
      {"smiles": "CCCN1CCC(c2nc3ccc(-c4cccc(OC)c4)cn3n2)CC1.O=C(O)C(F)(F)F", "Percent Effect": -29.22},
      {"smiles": "Cc1ccccc1N1CCN(C(=O)CC(C)C)CC1", "Percent Effect": -106.5},
      {"smiles": "CC(C)Nc1nc(N2CCCC2)nc2c1CN(c1ncc(F)cn1)CC2", "Percent Effect": 23.23},
      {"smiles": "Cc1ccc(CCNC(=O)CC2COCCN2S(=O)(=O)N(C)C)o1", "note": "(stereo not drawn)", "Percent Effect": -12.87},
      {"smiles": "CCC(c1ccc(F)cc1)S(=O)(=O)CCO", "note": "(stereo not drawn)", "Percent Effect": -152},
      {"smiles": "Fc1ccc(CN2CCCC(Cn3cncn3)C2)c2ncccc12", "note": "(stereo not drawn)", "Percent Effect": -5.261},
      {"smiles": "COc1ccc(CNC(=O)c2ccc(Cl)cc2F)cc1C(=O)O", "Percent Effect": -124.3}
    ]}
  ]
}
